Most compounds without a hit are left out; they make up all but 3.5% or so of the library.
rCAG RNA binder: molecules binding r(CAG) RNA repeats; r(CAG) RNA repeat, TO-PRO-1 dye displacement fluorescence; inhibition, % at 3 µM; actives 1.3% (n = 370,000); AID 651821;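 active means inhibition above the plate cutoff, the mean of all test compounds on that plate plus 3 SD, cut at about 35% in these data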;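 further: 0% = DMSO alone and 100% = 100 µM mitoxantrone as full dye displacement; higher means more dye released from RNA so lower well fluorescence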
PG9 binder: PG9 antibody binding by small molecule | inhibition, % at 6.7 µM | TR-FRET gp120-PG9 antibody binding | actives 0.43% (n = 360,000); in the data active means inhibition above about 8.5%
MBD2 inh: inhibitors of human MBD2 binding to methylated oligonucleotide. Q9UBB5. TR-FRET. inhibition, % at 4.4 µM. actives 0.31% (n = 370,000); in the data active means inhibition above about 13%
LEDGF integ inh: blocks HIV-1 LEDGF/p75-dependent DNA integration. TR-FRET IN-LEDGF/p75 DNA integration, Eu/Cy5. actives 0.64% (n = 370,000). inhibition, % at 3.7 µM;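 active means inhibition above the screen-wide mean plus 3 SD, cut at about 13% in these data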;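 further: signal is the Cy5 over europium emission ratio at 671 and 618 nm; 0% = plate median of compound wells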
DNMT1 block: blocks human DNA methyltransferase DNMT1; P26358; DNMT1 molecular beacon, Hinp1I cleavage, fluorescence; inhibition (reported as % activation of signal), % at 10 µM; actives 0.83% (n = 360,000); AID 588458; in the data active means inhibition above about 50%
UHRF1 MBD2 ctr: human UHRF1 methylated DNA binding inhibitors. inhibition, % at 4.4 µM. AID 687016. actives 0.75% (n = 370,000). UHRF1 binding to methylated oligo, TR-FRET; in the data active means inhibition above about 21%;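 further: UHRF1 SRA domain binding a hemimethylated CpG hairpin DNA probe; 0% = median of test compound wells and 100% = reference inhibitor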
PG9 bind confirm: PG9 antibody binding, confirmed; shares compounds with PG9 binder; TR-FRET PG9 antibody binding, biochemical; inhibition, % at 6.7 µM; actives 90% (n = 1,500); in the data active means inhibition above about 9%
PGV04 Ab binding: PGV04 control antibody binding, counter-screen. shares compounds with PG9 binder. TR-FRET PGV04 antibody-gp120 binding, biochemical. inhibition, % at 6.7 µM. actives 95% (n = 1,500); in the data active means inhibition above about 9.5%
PG9 binder DR: small molecules binding HIV-1 gp120 antibody PG9. TR-FRET PG9 antibody-gp120 binding inhibition. IC50, µM. 95 tested, under 10 active. shares compounds with PG9 binder; in the data active means IC50 below about 10 µM
PGV04 DR counter: counter-screen for PG9 binders: binding to control antibody PGV04. shares compounds with PG9 binder. IC50, µM. TR-FRET binding to control antibody PGV04. actives 20% (n = 95)
PG126 binding DR: PG126 binding, dose response counter-screen. IC50, µM. AID 651939. TR-FRET binding to antibody PG126, counterscreen. shares compounds with PG9 binder. actives 20% (n = 95)
rCAG binder conf: r(CAG) RNA repeat binding, confirmation. shares compounds with rCAG RNA binder. TO-PRO-1 dye displacement fluorescence. inhibition, % at 3 µM. actives 70% (n = 4,300);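 active means inhibition above a per-plate cutoff, the mean inhibition of sample wells plus 3 SD, cut at about 35% in these data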;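 further: loss of TO-PRO-1 fluorescence as compound displaces dye from 1x1 AA loop RNA; 0% = DMSO only wells and 100% = 100 µM mitoxantrone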
DNA CAG counter: DNA CAG dye complex inhibition counter-screen; shares compounds with rCAG RNA binder; d(CAG) DNA oligo TO-PRO-1 dye displacement, fluorescence; inhibition, % at 3 µM; actives 94% (n = 4,300);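 active means inhibition above its plate's cutoff, the mean test-well inhibition plus 3 SD, cut at about 4.8% in these data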;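 further: 0% = DNA dye mix with DMSO and 100% = 100 µM mitoxantrone; hits displace the dye from DNA and so lower well fluorescence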
IN multimer up: HIV-1 integrase multimerization activation, counter-screen. shares compounds with LEDGF integ inh. TR-FRET HIV-1 integrase multimerization, biochemical. activation, % at 7.7 µM. actives 17% (n = 2,000). AID 1053131; in the data active means activation above about 8.9%
TRFRET interf: counter-screen for LEDGF/p75 integration inhibitors: TR-FRET optical interference. 2,000 tested, under 10 active. TR-FRET optical interference counterscreen, HIV-1 IN multimerization. inhibition, % at 7.7 µM. AID 1053135. shares compounds with LEDGF integ inh;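 active means inhibition above the mean over all tested compounds plus 3 SD, which no compound reached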;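 further: 0% = integrase with antibodies and DMSO and 100% = antibodies without integrase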
IN-LEDGF confirm: LEDGF/p75-dependent HIV-1 integration inhibition, confirmation. shares compounds with LEDGF integ inh. TR-FRET LEDGF/p75-dependent HIV-1 integration, biochemical. inhibition, % at 3.7 µM. actives 36% (n = 2,000); in the data active means inhibition above about 14%
The depositor's hits bear a star; i = inactive; nt = no result shown. Unless noted, no stated cut-off is given here; in the data, active means IC50 below about 9 µM; inactive means the rest.

SMILES	rCAG RNA binder	PG9 binder	MBD2 inh	LEDGF integ inh	DNMT1 block	UHRF1 MBD2 ctr	others
COc1ccc(OCC(=O)Nc2nc3c(s2)CCCC3)cc1	0	0	-1	1	1	0
CCOC(=O)Cn1cc(CN2C(C(=O)OC)CN(Cc3ccccc3)CCS2(=O)=O)nn1 (stereo unspecified)	-1	nt	5	2	nt	17
Cc1cc(NC(=O)CSc2nc(C3CC3)nc3sc(C)c(C)c23)no1	0	8.9*	-2	17*	3	1	PG9 bind confirm=13*;PGV04 Ab binding=12*;PG9 binder DR=>67;PGV04 DR counter=i;PG126 binding DR=i;IN multimer up=16*;TRFRET interf=-55;IN-LEDGF confirm=-8
Cc1ccc(-c2cc(C(=O)O)c3cc(Br)ccc3n2)o1	28	14*	2	14*	22	9	PG9 bind confirm=10*;PGV04 Ab binding=20*;IN multimer up=16*;TRFRET interf=-57;IN-LEDGF confirm=7
COc1ccc(-c2noc(C3CCCN(C(=O)N[C@@H]4C[C@H]4c4ccccc4)C3)n2)cc1 (stereo partly specified)	1	nt	5	2	nt	-1
O=C(O)CC(NC(=O)C1c2ccccc2Oc2ccccc21)c1ccc(Cl)cc1 (stereo unspecified)	39*	3	2	0	2	7	rCAG binder conf=26;DNA CAG counter=4
Cc1nc(C)c(C(=O)OCC(=O)Nc2ccc(C)c(C)c2)s1	4	1	1	3	3	-2
CC(C)(C)OC(=O)N1CCC[C@@H]1C(=O)N1CCC[C@H]1C(=O)NCc1ccccc1	1	-2	-1	1	nt	-1
Nc1cccc(NC(=O)c2cccs2)c1	2	-1	0	-1	-3	-3
CC1OC2CC(=O)OC2C2=C1C(=O)c1c(O)cccc1C2=O (stereo unspecified)	4	15*	-2	19*	75*	18	PG9 bind confirm=14*;PGV04 Ab binding=17*;IN multimer up=-1;TRFRET interf=3;IN-LEDGF confirm=41*
Cc1cc(C(=O)O)c(C)n1-c1ccccc1	-2	0	2	-2	-2	-1
C=CCn1c(C)c(C(=O)OCC)c2cc(O)c3ccccc3c21	8	11*	-1	-4	4	-3	PG9 bind confirm=4;PGV04 Ab binding=3;PG9 binder DR=>67;PGV04 DR counter=>67;PG126 binding DR=>67
CCOC(=O)C1=C(C)N(c2ccc(OC)cc2)C(=O)/C1=C\c1ccc(O)c(OCC)c1	8	-1	-8	5	-4	-7
O=C(CSc1nc2ccccc2c(=O)n1-c1ccccc1)N1CCCc2ccccc21	0	-2	-2	4	4	0
